Source: the supplement of paper PMC8728848
Only a selection was taken, and the strongest signals are over-represented in it overall.

How the values were obtained:
Experiment in all cases: glycan array binding signal (z-score within array); higher = stronger binding
Details in all cases: glycan notation: IUPAC condensed, linker removed
[1] = molecular target: Fuc(a1-2)Gal(b1-3)GalNAc
In short: (§1)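 The binding signal is a Z-score computed within each array and averaged over linkers. Arrays of the same protein sequence at different concentrations or buffers were also averaged together. Data originate from 3228 arrays in the Consortium for Functional Glycomics database, kept only where the protein sequence was available.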

[2] = molecular target: Fuc(a1-2)Gal(b1-3)GalNAc(b1-4)[Neu5Ac(a2-3)]Gal(b1-4)Glc
In short: as §1

[3] = molecular target: Fuc(a1-2)Gal(b1-3)GlcNAc(b1-3)[Neu5Ac(a2-6)Gal(b1-4)GlcNAc(b1-6)]Gal(b1-4)Glc
In short: as §1

[4] = molecular target: Fuc(a1-2)Gal(b1-3)GlcNAc6S
In short: as §1

[5] = molecular target: Fuc(a1-2)Gal(b1-3)[Fuc(a1-4)]GlcNAc
In short: as §1

[6] = molecular target: Fuc(a1-2)Gal(b1-3)[Fuc(a1-4)]GlcNAc(b1-2)Man(a1-3)[Fuc(a1-2)Gal(b1-3)[Fuc(a1-4)]GlcNAc(b1-2)Man(a1-3)]Man(b1-4)GlcNAc(b1-4)GlcNAc
In short: as §1

[7] = molecular target: Fuc(a1-2)Gal(b1-4)Glc
In short: as §1

[8] = molecular target: Fuc(a1-2)Gal(b1-4)Glc6S
In short: as §1

[9] = molecular target: Fuc(a1-2)Gal(b1-4)GlcNAc(b1-2)Man
In short: as §1

[10] = molecular target: Fuc(a1-2)Gal(b1-4)[Fuc(a1-3)]GlcNAc
In short: as §1

[11] = molecular target: Fuc(a1-2)[Gal(a1-3)]Gal(b1-4)[Fuc(a1-3)]Glc
In short: as §1

[12] = molecular target: Fuc(a1-2)[Gal(a1-3)]Gal(b1-4)[Fuc(a1-3)]GlcNAc
In short: as §1

[13] = molecular target: Fuc(a1-2)[GalNAc(a1-3)]Gal(b1-3)GlcNAc
In short: as §1

[14] = molecular target: Fuc(a1-2)[GalNAc(a1-3)]Gal(b1-3)GlcNAc(b1-2)Man(a1-3)[Fuc(a1-2)[GalNAc(a1-3)]Gal(b1-3)GlcNAc(b1-2)Man(a1-6)]Man(b1-4)GlcNAc(b1-4)GlcNAc
In short: as §1

[15] = molecular target: Fuc(a1-3)[Gal(b1-4)]GlcNAc(b1-3)GalNAc
In short: as §1

[16] = molecular target: Fuc(a1-3)[Gal3S(b1-4)]GlcNAc
In short: as §1

[17] = molecular target: Fuc(a1-3)[GalNAc(b1-4)]GlcNAc
In short: as §1

[18] = molecular target: Gal(a1-4)Gal(b1-3)GlcNAc(b1-2)Man(a1-3)[Gal(a1-4)Gal(b1-3)GlcNAc(b1-2)Man(a1-6)]Man(b1-4)GlcNAc(b1-4)GlcNAc
In short: as §1

[19] = molecular target: Gal(a1-4)GlcNAc
In short: as §1

[20] = molecular target: Gal(b1-3)Gal
In short: as §1

[21] = molecular target: Gal(b1-3)GalNAc
In short: as §1

[22] = molecular target: Gal(b1-3)GlcNAc(b1-2)Man(a1-3)[GlcNAc(b1-4)][Gal(b1-3)GlcNAc(b1-2)Man(a1-6)]Man(b1-4)GlcNAc(b1-4)GlcNAc
In short: as §1

[23] = molecular target: Gal(b1-3)GlcNAc(b1-3)Gal(b1-4)GlcNAc(b1-3)Gal(b1-4)GlcNAc(b1-2)[Gal(b1-3)GlcNAc(b1-3)Gal(b1-4)GlcNAc(b1-3)Gal(b1-4)GlcNAc(b1-6)]Man(a1-6)[Gal(b1-3)GlcNAc(b1-3)Gal(b1-4)GlcNAc(b1-3)Gal(b1-4)GlcNAc(b1-2)Man(a1-3)]Man(b1-4)GlcNAc(b1-4)[Fuc(a1-6)]GlcNAc
In short: as §1

[24] = molecular target: Gal(b1-3)GlcNAc(b1-3)GalNAc
In short: as §1

[25] = molecular target: Gal(b1-3)[Neu5Ac(a2-6)]GalNAc
In short: as §1

[26] = molecular target: Gal(b1-4)Gal
In short: as §1

[27] = molecular target: Gal(b1-4)GlcNAc(b1-2)Man(a1-3)[Gal(b1-4)GlcNAc(b1-2)Man(a1-6)]Man(b1-4)GlcNAc(b1-4)[Fuc(a1-6)]GlcNAc
In short: as §1

[28] = molecular target: Gal(b1-4)GlcNAc(b1-2)Man(a1-3)[Man(a1-6)]Man(b1-4)GlcNAc(b1-4)GlcNAc
In short: as §1

B1: SHCBP1-GST (Homo sapiens), Q8NEM2 (protein)
chain: MADGSLTGGGLEAAAMAPERMGWAVEQELASLEKGLFQDEDSCSDCSYRDKPGSSLQSFMPEGKTFFPEIFQTNQLLFYERFRAYQDYILADCKASEVQEFTAEFLEKVLEPSGWRAVWHTNVFKVLVEITDVDFAALKAVVRLAEPYLCDSQVSTFTMECMKELLDLKEHRLPLQELWVVFDDSGVFDQTALAIEHVRFFYQNIWRSWDEEEEDEYDYFVRCVEPRLRLHYDILEDRVPSGLIVDYHNLLSQCEESYRKFLNLRSSLSNCNSDSEQENISMVEGLKLYSEMEQLKQKLKLIENPLLRYVFGYQKNSNIQAKGVRSSGQKITHVVSSTMMAGLLRSLLTDRLCQEPGEEEREIQFHSDPLSAINACFEGDTVIVCPGHYVVHGTFSIADSIELEGYGLPDDIVIEKRGKGDTFVDCTGADIKISGIKFVQHDAVEGILIVHRGKTTLENCVLQCETTGVTVRTSAEFLMKNSDLYGAKGAGIEIYPGSQCTLSDNGIHHCKEGILIKDFLDEHYDIPKISMVNNIIHNNEGYGVVLVKPTIFSDLQENAEDGTEENKALKIQTSGEPDVAERVDLEELIECATGKMELCARTDPSEQVEGNCEIVNELIAASTQKGQIKKKRLSELGITQADDNLMSQEMFVGIVGNQFKWNGKGSFGTFLF
- glycan array binding signal (z-score) [1]: -0.317
- glycan array binding signal (z-score) [2]: -0.821
- glycan array binding signal (z-score) [3]: -0.751
- glycan array binding signal (z-score) [4]: -0.806
- glycan array binding signal (z-score) [5]: 0.085
- glycan array binding signal (z-score) [6]: 0.999
- glycan array binding signal (z-score) [7]: -0.192
- glycan array binding signal (z-score) [8]: -0.251
- glycan array binding signal (z-score) [9]: -0.583
- glycan array binding signal (z-score) [10]: -0.113
- glycan array binding signal (z-score) [11]: -0.299
- glycan array binding signal (z-score) [12]: 0.298
- glycan array binding signal (z-score) [13]: -0.199
- glycan array binding signal (z-score) [14]: -0.355
- glycan array binding signal (z-score) [15]: 2.35
- glycan array binding signal (z-score) [16]: -0.161
- glycan array binding signal (z-score) [17]: 0.35
- glycan array binding signal (z-score) [18]: 4.1
- glycan array binding signal (z-score) [19]: -0.477
- glycan array binding signal (z-score) [20]: 0.702
- glycan array binding signal (z-score) [21]: -0.251
- glycan array binding signal (z-score) [22]: 2.98
- glycan array binding signal (z-score) [23]: 3.45
- glycan array binding signal (z-score) [24]: 0.539
- glycan array binding signal (z-score) [25]: -1.01
- glycan array binding signal (z-score) [26]: -0.879
- glycan array binding signal (z-score) [27]: 0.409
- glycan array binding signal (z-score) [28]: 0.6
